“And” between values parts separate entries of the source, which are not always exact repeats. Equal entries are not always repeated. Screen size: about 370,000 compounds; about 4,700 (1.3%) were called active.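 Rule for the calls: active = inhibition above the plate cutoff, the mean of all test compounds on that plate plus 3 SD (cut at about 35% in these data); inactive = the rest.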 For the sample, actives were picked, then their nearest neighbours and some compounds at random.
Assay: binders of r(CAG) RNA repeats, primary screen, biochemical, fluorescence (AID 651821);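 note: 0% = DMSO alone and 100% = 100 µM mitoxantrone as full dye displacement; higher means more dye released from RNA so lower well fluorescence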
Settings: r(CAG) RNA repeat, TO-PRO-1 dye displacement fluorescence; at 3 µM; stronger effect = higher value

| Compound | inhibition |
| --- | --- |
| Cc1ccc(CSc2nc(-c3ccccc3)c(C#N)c(=O)[nH]2)cc1 | 84.2% (active) |
| COCCNC(=O)c1ccc2nc(Cc3ccc(OC)c(OC)c3)oc2c1 | -4.89% (inactive) |
| O=C(Nc1nnc(-c2ccccc2F)s1)c1ccccc1F | 0.79% (inactive) |
| CN(C)Cc1cn(-c2ccc(-c3noc4c3C(=O)N(CC(=O)N3CCOCC3)CC4)cc2)nn1 | 4.11% (inactive) |
| CCc1nnc(NC(=O)[C@@H](NC(=O)c2cccc(C)c2)C(C)C)s1 | 2.27% (inactive) |
| COc1ccc(-c2cc(C(=O)NC(C(=O)O)C(C)C)c(C)o2)cc1OC (configuration not stated) | 6.76% (inactive) |
| CCOC(=O)c1ccc(N/C(=N/S(=O)(=O)c2ccccc2)c2ccccc2)cc1 | 0.82% (inactive) |
| CCOC(=O)C1=CC[C@@H](c2ccccc2)N(S(=O)(=O)c2ccc(C)cc2)[C@H]1c1ccc(CC)cc1 | 2.92% (inactive) |
| COc1ccc(CNC(=O)CN(Cc2ccccc2Cl)C(=O)c2csnn2)cc1 | 3.39% (inactive) |
| CCOC(=O)CSc1nncc2ccc(OC)c(OC)c12 | -1.96% (inactive) |
| CN(C)S(=O)(=O)c1cccc(C(=O)N/N=C\c2ccco2)c1 | 3.29% (inactive) |
| Brc1ccc(COCCc2cn(Cc3ccccc3)c3ccccc23)cc1 | 3.73% (inactive) |
| COC[C@@H]1CCCN1c1ccc2c(c1)O[C@H](C)CCN(C1CC1)S2(=O)=O | 0.67% (inactive) |
| O=C(CSc1nnc(-c2ccccn2)n1-c1ccccc1)Nc1ccc2c(c1)OCO2 | 1.36% (inactive) |
| CC1(C(=O)NS(=O)(=O)c2ccc(C#N)cc2)CCN1C(=O)CC1CCCC1 (configuration not stated) | 1.94% (inactive) |
| CCOC(=O)C1=C(C(=O)OCC)C2N(Cc3ccc(C#N)cc3)c3ccccc3[C@@]23C[C@@H](C(=O)OC)N(S(=O)(=O)c2ccc(F)cc2)C3=N1 (some centres not stated) | 15.6% (inactive) |
| O=C(CSc1nc2ccccc2n1Cc1ccccc1)NNC(=S)Nc1ccccc1 | 31.7% (inactive) |
| COc1ccccc1/C=C/C=N/n1c(-c2ccc(Cl)cc2Cl)n[nH]c1=S | 36.1% (active) |
| Cc1ccccc1NC(=O)C1CCN(c2ncccn2)CC1 | -0.95% (inactive) |
| CCN(CC)Cc1c(C(=O)OC)nnn1-c1nonc1N | -2.7% (inactive) |
| CC(=O)Oc1c(C(=O)c2nnc(C)o2)c(=O)n(Cc2ccccc2)c2ccccc12 | 2.47% (inactive) |
| CCOc1ccc(C(=O)NC2CCN(CC(=O)NCc3cccs3)CC2)cc1 | -7.65% (inactive) |
| CCN1C(=O)/C(=C2/Sc3ccccc3N2CCCS(=O)(=O)O)SC1=S | 51.4% (active) and 69.1% (active) |
| Cc1c(Cl)c([N+](=O)[O-])nn1Cc1ccc(C(=O)N/N=C\c2cc(Cl)ccc2O)o1 | 7.06% (inactive) |
| Cc1ccc(C(=O)COC(=O)c2cccc(N3C(=O)c4c(C)nc5ccccc5c4C3=O)c2)cc1C | 8.76% (inactive) |
| COC(=O)[C@H](C(C)C)N(CCc1cn(Cc2ccccc2)nn1)S(=O)(=O)c1ccc(F)cc1Br | 3.36% (inactive) |

| Compound | inhibition |
| --- | --- |
| CC1(C(=O)NS(=O)(=O)Cc2cccc(Cl)c2)CCN1C(=O)Cc1ccc(Cl)cc1Cl (configuration not stated) | 42.9% (active) |
| NC(=O)Cc1ccc2sc(-c3ccccc3)nc2c1 | 1.7% (inactive) |
| COc1ccc2c(c1)N(C)/C(=C1/SC(=S)N(NC(C)=O)C1=O)S2 | 5.15% (inactive) |
| CCOC(=O)c1c(-c2ccc(-c3ccccc3)cc2)csc1NC(=O)CCC(=O)O | 43.3% (active) |
| Cc1oc2c(C)c3oc(=O)c(CC(=O)N[C@@H](CC(C)C)C(=O)N[C@@H](Cc4ccccc4)C(=O)O)c(C)c3cc2c1C | 15.8% (inactive) |
| COc1ccc(C(CNC(=O)c2cccc(NS(=O)(=O)c3ccc(C)c(F)c3)c2)N2CCCC2)cc1 (configuration not stated) | 2.37% (inactive) |
| Cc1ccc(S(=O)(=O)N2CCN(C(=O)c3ccccc3-c3nc4ccccc4s3)CC2)c(C)c1 | -1.03% (inactive) |
| CCCCCN1CCCCC(NC(=O)C(C)CCC)C1=O (configuration not stated) | -0.91% (inactive) |
| Nc1cccc(-c2cncc(N3CCN(Cc4ccccn4)CC3)n2)c1 | 2.15% (inactive) |
| C=CCSc1nsc(NC(=O)Nc2cccc(C(C)=O)c2)n1 | 60.2% (active) |
| O=C(COC(=O)c1ccc(O)cc1O)NNC(=O)c1cccs1 | 1.41% (inactive) |
| O=S(=O)(Nc1ccc2ccccc2c1)N1CCCCC1 | 4.05% (inactive) |
| CCOC(=O)[C@@]12CCC3=C1N(CCC3)C(=O)[C@H](CC(=O)N1CCN(C(=O)c3ccco3)CC1)C2 | 4.55% (inactive) |
| COC(=O)[C@H](CC(C)C)NS(=O)(=O)c1c(F)cccc1F | 0.25% (inactive) |
| C[C@@H]1ON(C)[C@H]2C[C@H]3c4[nH]c5cccc(-c6ccc7c(c6)OCO7)c5c4CCN3C[C@@H]12 | 6.14% (inactive) |
| NC(=O)c1c(Nc2nc3c(F)cccc3s2)sc2c1CCCC2 | 52.5% (active) |
| CCOC(=O)Cn1c2c(n(-c3ccc(F)cc3)c1=O)C=C(c1ccccc1)[C@@H](C)C(C(=O)N(C)C1CCCCC1)=C2 | 7.36% (inactive) |
| C[C@H](C(=O)N(C)c1ccccc1)[C@@H](O)c1ccc(Cl)cc1 | -1.76% (inactive) |
| CCCCC(=O)Nc1nnc(S(=O)(=O)N(C)Cc2ccco2)s1 | 5.48% (inactive) |
| CCN(C(=O)[C@@H](C1CC1)[C@@H](O)c1ccc2ccccc2c1)c1ccccc1 | -1.86% (inactive) |
| CN[C@H]1C[C@H]2c3[nH]c4c(-c5ccccc5)cccc4c3CCN2C(=O)[C@H]1[C@H](C)O | 1.12% (inactive) |
| Cc1ccc(S(=O)(=O)N(Cc2ccccc2)c2ccccn2)cc1[N+](=O)[O-] | -3.84% (inactive) |
| COc1cccc(Cn2cc(COC(=O)Nc3ccc(F)cc3)nn2)c1 | 0.76% (inactive) |
| COc1ccc(-n2c(SCC(=O)Nc3ccc4cn[nH]c4c3)nnc2-c2cccnc2)cc1 | 5.12% (inactive) |
| Cc1c(C)c2c(OCC(=O)NCCCO)cc3c(c2oc1=O)CCC(C)(C)O3 | -6.81% (inactive) |
| O=C(O)c1ccc(NC(=O)c2cn(-c3ccccc3)nc2-c2ccc(Cl)cc2)cc1 | 80.9% (active) |
